Screening results deposited in PubChem BioAssay by National Center for Advancing Translational Sciences (NCATS).
Tb PYK inh: inhibitors of Trypanosoma brucei pyruvate kinase | Q57TT1 | TbPYK enzyme, Kinase-Glo Plus ATP luminescence, 45 min | Potency, µM (highest dose often 76.8 µM), for the others: top-dose activity, negative = inhibition, actives largely listed as inhibitors | hit rate 0.12% among 410,000 | AID 624173; also: potency is read from the fitted curve at half-maximal effect; nearly all actives have a fitted effect of over 50% in size
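Readout: single end-point luminescence (Kinase-Glo Plus, 10 min). Reaction conditions were TbPYK/substrate plus 130 uM ADP, 45 min at RT, pH 7.2 TEA buffer. No-enzyme wells served as controls, and data were normalized before concentration-response fitting.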
LmPK inh: inhibitors of Leishmania mexicana pyruvate kinase. purified LmPK, Kinase-Glo ATP luminescence, 1 h. Potency, µM (highest dose often 57.5 µM), for the others: at the top dose activity change, negative = inhibition, hits mostly inhibitors. hit rate 0.37% among 290,000. AID 1721; also: potency is read from the fitted curve at half-maximal effect
Target sequence (Q27686 whole entry, looked up): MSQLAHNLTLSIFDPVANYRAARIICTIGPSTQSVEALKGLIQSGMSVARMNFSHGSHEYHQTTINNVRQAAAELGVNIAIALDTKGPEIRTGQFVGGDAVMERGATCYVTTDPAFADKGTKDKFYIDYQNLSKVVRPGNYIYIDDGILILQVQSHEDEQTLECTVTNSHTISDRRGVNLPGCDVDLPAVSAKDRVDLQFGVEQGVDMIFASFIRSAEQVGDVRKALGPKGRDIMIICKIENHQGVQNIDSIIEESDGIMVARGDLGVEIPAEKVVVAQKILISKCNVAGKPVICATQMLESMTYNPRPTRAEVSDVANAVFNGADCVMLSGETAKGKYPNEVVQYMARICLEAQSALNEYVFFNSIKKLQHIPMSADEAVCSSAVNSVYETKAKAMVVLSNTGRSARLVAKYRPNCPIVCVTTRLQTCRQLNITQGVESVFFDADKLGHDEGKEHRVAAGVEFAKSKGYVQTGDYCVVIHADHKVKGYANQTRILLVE
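In 50 mM imidazole pH 7.2 with 7 mM MgCl2, LmPK (0.1 nM) turned over PEP (0.5 mM) and ADP (0.1 mM) for 1 h at room temperature. Luciferase read-out of ATP.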
VACV Venus inh: inhibitors of vaccinia virus (Venus reporter) | hit rate 0.46% among 330,000 | AID 720580 | Vaccinia virus Venus reporter expression, fluorescence | Potency, µM (top dose mostly 36.5 µM), for the others: at the highest dose activity change, negative = inhibition, most hits filed as inhibitors; calls by dose curve; tested in A549 cells; also: potency is read from the fitted curve at half-maximal effect; nearly all actives have a fitted effect of over 30% in size
HCMV inh: human cytomegalovirus inhibition | HFF cells, HCMV-luciferase reporter, 72 h; stronger effect = lower value | activity change, negative = inhibition, % at 57.5 µM | hit rate 4.5% among 410,000 | AID 1259415; in the data active = activity change below about -60%; inconclusive = no clear call, values can overlap the other calls; inactive = above about -39%
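HFF cells seeded 16 h at 37C, treated with compounds, infected with luciferase-reporter HCMV at MOI 1 PFU/cell; luciferase read at 72 h post infection, normalized to buffer-only and Salinomycin controls.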
Vaccinia mCherry: inhibitors of vaccinia virus infection (mCherry reporter signal). Vaccinia virus mCherry reporter infection, fluorescence. Potency, µM (titrated, usually from 36.5 µM), without a hit: at the highest dose activity change, negative = inhibition, actives largely listed as inhibitors. hit rate 0.63% among 310,000. AID 720579; calls by dose curve; tested in A549 cells; also: potency is read from the fitted curve at half-maximal effect; nearly all actives have a fitted effect of over 35% in size
The depositor's hits bear a star; i = inactive; u = inconclusive; x = no result shown; [ ] = remark or other dose. An excerpt weighted towards active compounds, which were near 5% of everything screened. Unless noted, calls follow the shape of the dose curve; as a rule, active = well fitted curve in the direction sought with a large enough effect; inconclusive = small, poorly fitted or top-dose-only effect, or another doubt; inactive = no such curve, though single readings can be large; an effect the other way counts as inactive or inconclusive. % is scaled to controls: 0 for no effect and ±100 for the full control effect.

SMILES	Tb PYK inh	LmPK inh	VACV Venus inh	HCMV inh	Vaccinia mCherry
CN(C(=O)COc1ccccc1C(=O)NCCOc1ccccc1)c1ccccc1	1.0%	-0.5%	11.2µM*	-93.3*	u
COc1ccc(OC)c(/C=C2\NC(=O)NC2=O)c1	4.2%	-0.3%	x	-81.0*	x
COc1ccccc1CN1CCNC(=O)C1CC(=O)O (stereo not given)	1.7%	7.1%	-9.4%	-13.4	i
CCC(c1nnnn1-c1c(C)cccc1C)N1CCN(C/C=C/c2ccccc2)CC1 (stereo not given)	-0.6%	x	-5.1%	-67.7*	4.7%
COc1ccc(NC(=O)CCN2CCN(c3ccc(F)cc3)CC2)cc1	-3.7%	-1.6%	x	-75.6*	x
O=C1c2[nH]nc(-c3ccccc3O)c2C(c2ccc(Cl)cc2)N1CCc1ccccc1 (stereo not given)	-6.0%	x	-4.9%[7.34 µM]	-95.4*	-5.7%[7.34 µM]
CCC(=O)Nc1nnc(S(=O)(=O)N(CC)c2ccc(Cl)cc2)s1	-3.9%	0.4%	x	-67.3*	x
CC(C)NC(=O)CCc1nc2cccnc2n1-c1ccccc1	-5.3%	-3.0%	-21.4%	-1.1	i
CC(C)(C)c1cccc(Cn2nnc3ccccc32)c1O	-14.0%	x	u	u	u
N#Cc1ccc(Nc2nc(-c3ccc(O)cc3O)cs2)cc1C(F)(F)F	-4.6%	x	11.2µM*	x	u
CCOC(=O)N(C(=O)c1ccccc1)c1ccccc1	x	x	-9.2%	x	-14.9%
c1ccc2c(-c3c[nH]c4ccccc34)c3ccccc3nc2c1	4.1%	-1.0%	u	-90.5*	-23.7%
O=C(CC(C(=O)O)C1CCCO1)NCc1ccccc1 (stereo not given)	0.4%	2.7%	-9.9%	-101.3*	-4.6%
Cc1cccnc1-n1c(-c2ccco2)nc2ccccc2c1=O	0.6%	-0.8%	-8.1%	15.9	x
C=CCc1cc(C)ccc1OCCOCCn1ccnc1	6.6%	-1.0%	-15.4%	-63.2*	-2.7%
CC(C)c1ccc(/C=C2\C(=O)N(CCN3CCOCC3)C(=S)N2C)cc1	-1.0%	2.1%	-0.5%	-66.4*	i
COc1cccc(NC(=S)N(CCc2ccc(OC)c(OC)c2)Cc2ccccn2)c1	0.3%	0.9%	-11.3%	-32.5	i
CCCCCCCCOC(=O)c1c(CSC(=N)N)n(C)c2cc(Br)c(OC(C)=O)cc12	0.1%	-0.7%	x	-91.7*	x
Cc1nc(-c2ccc(NC(=O)C3CC3)cc2)cs1	-11.4%	-6.9%	-9.5%	-4.4	-3.0%
Cn1c(CCN2CCCCC2)nc2cc(NC(=O)COc3ccc(Cl)cc3)ccc21	0.2%	-3.3%	x	-69.8*	x
CC(O)C1C=CC=CC(=O)OC2CC3OC4C5OC5(C)CCC4(COC(=O)C4OC4(C)C(O)CO1)C2(C)C31CO1 (stereo not given)	-2.4%	x	x	-96.2*	x
O=C(O)c1cccc(NC(=O)c2cc(S(=O)(=O)N3CCOCC3)cs2)c1	-17.3%	-1.6%	-9.9%	-31.7	i
COc1ccc(CNS(=O)(=O)c2ccc3c(c2)N(C(C)=O)CC(C)S3)cc1 (stereo not given)	1.4%	-7.3%	-15.5%	-91.2*	-0.3%
COc1nc(C#N)nc(N(C)C)n1	-6.6%	-3.8%	8.8%	-29.4	i
COc1ccc(-n2c(-c3ccco3)n[nH]c2=S)cc1	u	u	x	-2.3	x
SMILES	Tb PYK inh	LmPK inh	VACV Venus inh	HCMV inh	Vaccinia mCherry
CCN1CCN(c2ccc(NC(=O)c3cc4ccccc4cc3OC)cc2C)CC1	-4.5%	x	x	28.9	x
O=C(NCc1cccnc1)C1CC(=O)N(C2CCCCC2)C1 (stereo not given)	1.5%	2.0%	-4.4%	0.0	-13.8%
CCN(c1ccc(Cl)cc1)S(=O)(=O)c1nnc(NC(=O)C2CCCCC2)s1	-1.1%	x	-23.3%	-63.9*	-22.9%
Cc1ccc(/C=N/Nc2ccnc3cc(Cl)ccc23)c(C)c1	2.1%	-0.3%	x	-76.0*	x
O=C(Cc1cccc2ccccc12)NNC(=O)c1ccc(Br)o1	-7.2%	4.8%	x	-3.0	x
Cc1ccc(-n2c(-c3ccc(Cl)cc3)n[nH]c2=S)c(C)c1	5.01µM*	20µM*	x	u	x
COc1ccc2oc(C(=O)N3CCN(S(=O)(=O)c4cccc([N+](=O)[O-])c4)CC3)c(C)c2c1	-2.2%	-0.3%	0.9%	-67.1*	u
C#CCOCCOCCOCCNc1nc(N2CCN(C(=O)CCCCCCCCCCNC(=O)[C@H](CCCCN)n3cc(C)nn3)CC2)nc(N2CCN(C(=O)CCCCCCCCCCNC(=O)[C@H](CCCN=C(N)N)n3cc(C[C@@H](C)CC)nn3)CC2)n1	-4.1%	x	10µM*	x	u
O=C(N[C@H]1CC[C@@]23CCCN2C(=O)CCC[C@H]3[C@H]1Cc1ccccc1)c1cccc(Cl)c1	x	x	x	-65.2*	x
CN(C)S(=O)(=O)c1ccc(C(=O)Nc2nc(-c3cccs3)cs2)cc1	-5.4%	13.0%	-20.2%	-81.2*	13.1%
Cc1ccccc1CSc1nccn1-c1ccccc1	-16.3%	4.0%	-25.0%	-34.1	x
CCC(=O)Nc1cc(SCCO)cc([N+](=O)[O-])c1	2.7%	1.0%	-5.5%	40.2	-10.2%
CC(=O)Oc1ccc(-c2ccc(C(=O)OCC(=O)c3c(N)n(C)c(=O)n(C)c3=O)cc2)cc1	1.5%	x	x	-62.1*	x
CCOC(=O)Cn1c(C(F)(F)F)nc2nc(Cl)c(Cl)nc21	-5.4%	x	-22.6%	-98.2*	-23.8%
COC(=O)C1=C(C)NC(=S)NC1c1ccc(OCC(=O)N2CCCCC2)c(OC)c1 (stereo not given)	2.2%	-6.1%	-5.1%	-62.8*	-9.2%
COc1ccc(C(=O)NCc2nnc(SC)n2C2CCCCC2)cc1	1.7%	-1.0%	-18.4%	u	i
O=c1c2ccccc2nc(N2CCCC2)n1-c1ccc(Cl)cc1	-1.9%	0.8%	x	-62.7*	x
O=c1cc(-c2ccc(O)c(O)c2)oc2c1ccc1ccccc12	-6.4%	x	x	10.7	x
CC1(C)Nc2cccc3c(N=Nc4ccc(N=Nc5ccccc5)c5ccccc45)ccc(c23)N1	x	x	-15.7%	x	-12.2%
Cc1ccc(NC(=O)CCN2C(=O)c3cccc4cccc(c34)C2=O)cc1	-0.6%	10.6%	-1.3%	u	i
CC(C)c1ccc(NC(=O)Nc2nc(C(N)COCc3ccccc3)cs2)cc1 (stereo not given)	-4.8%	x	11.2µM*	-95.0*	u
COc1ccc(Cn2c(-c3ccc(OC)cc3)n[nH]c2=S)cc1	u	u	-3.9%	15.9	-1.1%
COc1ccc2ncc3c(-c4ccc(C)c(C)c4)nn(CC(=O)Nc4ccccc4)c3c2c1	-1.9%	x	-28.9%	-92.3*	u
CCCn1c(=O)c2c(nc3n2CCN3c2ccc(C)cc2)n(C)c1=O	6.5%	x	-2.7%	-12.3	-10.2%
CC(C)(C)c1ccc(CN2C3=NCCCN3c3ccccc32)cc1	6.8%	-4.2%	u	-85.0*	u
